# Results filed as inconclusive are left out. Unmarked numbers belong to inactive results. Calls of active or inactive are those of the source. Calls come from the whole dose curve; as a rule, active = well fitted inhibition curve with a large enough effect; inconclusive = small, poorly fitted or top-dose-only effect; inactive = flat fitted curve, though single readings scatter. Where a SMILES comes first, the peptide text is derived from it. The star is where a group is joined. AMC = Cc1cc(=O)oc2cc(N*)ccc12; Cbz = O=C(OCc1ccccc1)*
# Assay: P-glycoprotein substrates identified in KB-8-5-11 adenocarcinoma cell line, qHTS therapeutic library screen (AID 1346987); note: nearly all actives have a fitted effect of over 65% in size
# Settings: KB-8-5-11 (P-gp overexpressing) viability, CellTiter-Glo, 72 h; series mostly up to 44.5 µM; activity change, negative = cytotoxicity: at the top concentration
# Summary of the method: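 Compounds are pinned in dose-response onto KB-8-5-11 cells (500 cells/well, colchicine-free medium) and left 72 h at 37 degree C. CellTiter-Glo luminescence then yields AC50 values.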
# % is set by controls: 0 for no effect and ±100 for the full control effect.
Compound,outcome,"activity change, negative = cytotoxicity"
OC[C@H]1O[C@@H](O[C@H]2[C@H](O)[C@@H](CO)O[C@@H](OCc3ccccc3)[C@@H]2O[C@@H]2OC[C@](O)(CO)[C@H]2O)[C@H](O)[C@@H](O)[C@@H]1O,inactive [at 17.3 µM],
COc1cc(C(=O)OC[C@@]2(O)CO[C@@H](O[C@H]3[C@H](Oc4ccc(O)cc4)O[C@H](CO)[C@@H](O)[C@@H]3O)[C@@H]2O)cc(OC)c1O,,9.54% [at 17.3 µM]
Cc1cc(C)c2nc(-c3ccccn3)cc(C(=O)Nc3ccc(S(=O)(=O)Nc4onc(C)c4C)cc3)c2c1,,3.65%
CC1=C2C3OC(=O)C(C)C3(O)CCC2(C)CCC1 (stereo unspecified),,7.82%
COc1cncc(C#Cc2ccccn2)c1,inactive,
O=C1NC(=O)/C(=C/c2cccc(C(F)(F)F)c2)S1,,-15.3%
c1cc(-c2cc(C3CCNCC3)[nH]n2)ccn1,,-4.84% [at 17.3 µM]
C=C1CCC2[C@@](C)(C(=O)O)CCC[C@@]2(C)[C@@H]1CCc1ccoc1 (stereo partly specified),,-19.6%
CC(=O)NC1C(OC2CCC3(C)C(CCC4(C)C3CC=C3C5CC(C)(C)CCC5(C(=O)O)C(O)CC34C)C2(C)C)OC(CO)C(O)C1O (stereo unspecified),,-5.63% [at 17.3 µM]
O=C(/C=C/c1ccccc1)O[C@@H]1[C@@H](CO)O[C@@](CO)(O[C@H]2O[C@H](CO)[C@@H](O)[C@H](O)[C@H]2O)[C@H]1O,,9.6% [at 17.3 µM]
CC1=CCC[C@@H]2[C@](CCc3ccoc3)(C(=O)O)[C@H](C)CC[C@@]12C,,3.84%
C[C@@H]1O[C@@H](O[C@H]2[C@H](O[C@H]3[C@H](O[C@H]4CC[C@@]5(C)C(CC[C@]6(C)C5CC=C5[C@@H]7CC(C)(C)C[C@@H](O)[C@]7(C)CC[C@]56C)[C@@]4(C)CO)O[C@H](C(=O)O)[C@@H](O)[C@@H]3O)O[C@H](C(=O)O)[C@H](O)[C@@H]2O)[C@H](O)[C@H](O)[C@H]1O (stereo partly specified),inactive [at 9.29 µM],
CC(=O)O[C@@H]1[C@H](OC(C)=O)C[C@@]2(C)C(CC[C@@H](C)[C@]23Cc2c(O)cc4c(c2O3)CN([C@@H](CCC(=O)O)C(=O)O)C4=O)C1(C)C (stereo partly specified),inactive [at 17.3 µM],
O=C(O)CCc1ccc(NCc2cccc3c2CCCN3CCOc2ccccc2)cc1F,,4.86%
C=C[C@H]1[C@H](O[C@@H]2O[C@H](CO)[C@@H](O)[C@H](O)[C@H]2O)OC=C(C(=O)OC)[C@H]1CCO,,8.76%
COc1ccc(C2C(C(=O)O)C(C(=O)O)C2c2ccc(OC)cc2O[C@@H]2O[C@H](CO)[C@@H](O)[C@H](O)[C@H]2O)c(O[C@@H]2O[C@H](CO)[C@@H](O)[C@H](O)[C@H]2O)c1 (stereo partly specified),,-2.15% [at 17.3 µM]

Compound,outcome,"activity change, negative = cytotoxicity"
COc1cc(Cc2cnc(N)nc2N)c(C(C)C)cc1OC,,4.26%
Cc1cc(=O)oc2cc(NC(=O)[C@H](CCC(=O)O)NC(=O)[C@H](CC(C)C)NC(=O)[C@H](CC(C)C)NC(=O)OCc3ccccc3)ccc12 (Cbz-Leu-Leu-Glu-{AMC}),inactive,
Cc1sc(C)c(C(=O)NC2(c3ccc(C(=O)O)cc3)CC2)c1Cc1ccc(C(F)(F)F)cc1,,-2.04%
CC1OC(OC2C(OC3C(O[C@H]4CC[C@@]5(C)C(CC[C@]6(C)C5CC=C5C7CC(C)(C)CC(O)[C@]7(C)CC[C@]56C)C4(C)C)OC(C(=O)O)C(O)C3O)OCC(O)C2O)C(O)C(O)C1O (stereo partly specified),inactive [at 9.29 µM],
CC(=O)/C=C/[C@H]1[C@](C)(O)[C@@H](O)[C@H](O)C2C(C)(C)CCC[C@@]21C (stereo partly specified),,-13.4%
C/C=C(\C)C1C(C)=CC2CCC(OS(=O)(=O)O)C(C)C2C1/C=C/C=C/C(=O)O (stereo unspecified),,6.83% [at 17.3 µM]
C=C(C)[C@H]1CC[C@]2(C(=O)O)CC[C@]3(C)C(CCC4[C@@]5(C)CCC(=O)C(C)(C)C5CC[C@]43C)C12 (stereo partly specified),,-27.5% [at 17.3 µM]
C=C1CCC2C(C)(C)CC(=O)CC2(C)C1CCC(C)CCO (stereo unspecified),,5.78%
COC(=O)[C@]1(C)CCC[C@@]2(C)C(=O)CC[C@H]3C(=O)C=C(CC[C@@H]21)C3O (stereo partly specified),,9.87%
CC1=CC23[C@H](C=C(C(=O)O)[C@@H]2COC(=O)[C@]3(O)CO)[C@@H]1C (stereo partly specified),,2.83%
C=C1CCC2C(C)(C)CC(O)CC2(C)C1CCC(C)CC(=O)O (stereo unspecified),,6.03%
CC(C)c1ccc2c(c1)C(O)CC1C(C)(CO)CCCC21C (stereo unspecified),,6.41%
CC(=O)OC1CCC2(C)C(CCC3(C)C2CC=C2C4CC(C)(C)CCC4(C)CCC23C)C1(C)C(=O)O (stereo unspecified),,0.336% [at 17.3 µM]
CSCC1OC(n2cnc3c(=O)[nH]cnc32)C(O)C1O (stereo unspecified),,4.49%
Cc1cc(-n2c(=O)[nH]c(=O)n(C)c2=O)ccc1Oc1ccc(SC(F)(F)F)cc1,inactive,
